# Bioassay records deposited in PubChem BioAssay by National Center for Advancing Translational Sciences (NCATS).
# The sample as a whole holds a higher share of hits than the screen did.
# LmPK inh: qHTS Assay for Inhibitors of Leishmania Mexicana Pyruvate Kinase (LmPK); Potency, µM (series often up to 57.5 µM), inactives show top-dose activity change, negative = inhibition, usual class: inhibitors; purified LmPK, Kinase-Glo ATP luminescence, 1 h; Q27686; AID 1721, 2009; 0.37% of 290,000 active; also: potency is read from the fitted curve at half-maximal effect; % is scaled to controls: 0 for no effect and ±100 for the full control effect
# Target sequence (Q27686 whole entry, looked up): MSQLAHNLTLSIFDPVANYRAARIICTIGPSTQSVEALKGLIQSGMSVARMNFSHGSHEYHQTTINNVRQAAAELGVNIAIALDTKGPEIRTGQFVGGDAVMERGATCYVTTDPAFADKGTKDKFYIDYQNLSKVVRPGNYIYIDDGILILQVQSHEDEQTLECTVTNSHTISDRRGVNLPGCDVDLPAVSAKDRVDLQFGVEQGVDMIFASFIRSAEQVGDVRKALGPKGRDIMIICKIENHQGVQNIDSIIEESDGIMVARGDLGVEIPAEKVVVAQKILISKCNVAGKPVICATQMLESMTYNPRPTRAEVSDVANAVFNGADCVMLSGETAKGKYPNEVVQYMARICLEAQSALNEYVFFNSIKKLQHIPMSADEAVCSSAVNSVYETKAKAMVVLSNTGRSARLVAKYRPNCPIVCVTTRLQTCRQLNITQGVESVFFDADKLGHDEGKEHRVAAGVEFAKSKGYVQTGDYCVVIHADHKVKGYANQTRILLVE
#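 Kinase-Glo luminescence read after 1 h RT reaction of 0.1 nM LmPK with 0.5 mM PEP and 0.1 mM ADP. Activity scaled between uninhibited and enzyme-free controls.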
# Shiga toxin inh: A qHTS for Small Molecule Inhibitors of Shiga Toxin | 9.2% of 290,000 active | inhibition, % at 38.7 µM | Vero cells, Shiga toxin protein synthesis inhibition reporter; in the data active = inhibition mostly above about 28%, no sharp cut-off; inactive = mostly below about 43%; also: 0% is about no effect
# FBPA Giardia inh: qHTS Assay for Inhibitors of Fructose-1,6-bisphosphate Aldolase from Giardia Lamblia | purified Giardia FBPA | A8B2U2 | 0.71% of 290,000 active | Potency, µM (highest dose often 59.6 µM), for inactives: at the highest dose activity, negative = inhibition, most hits filed as inhibitors; also: potency is read from the fitted curve at half-maximal effect; % is scaled to controls: 0 for no effect and ±100 for the full control effect; nearly all actives have a fitted effect of over 55% in size
#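 40 nM FBPA preincubated 10 min at RT with compound (up to 57.5 uM final), then substrate plus GAPDH/TPI/NAD/arsenate coupling and diaphorase/resazurin added. Fluorescence read after 20 min at RT, 525/598 nm.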
# Sm TGR inh: qHTS Assay for the Inhibitors of Schistosoma Mansoni Peroxiredoxins. Schistosoma mansoni thioredoxin glutathione reductase (TGR), Q962Y6. purified TGR, DTNB reduction, TNB absorbance 405 nm. Potency, µM (doses to about 114 µM), without a hit: top-dose activity change, negative = inhibition, actives largely listed as inhibitors. 3% of 360,000 active. AID 485364, 2010; also: potency is read from the fitted curve at half-maximal effect; % is scaled to controls: 0 for no effect and ±100 for the full control effect; nearly all actives have a fitted effect of over 60% in size
#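 Kinetic colorimetric format: TGR-catalysed, NADPH-driven DTNB reduction monitored via TNB absorbance. Enzyme dispensed at 20 nM; compound exposure 15 min at room temperature before reaction start.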
# Cycloheximide cs: Cycloheximide Counterscreen for Small Molecule Inhibitors of Shiga Toxin; cell reporter, cycloheximide protein synthesis inhibition counterscreen; max response, %; 12% of 300,000 active; in the data active = max response mostly above about 13%, no sharp cut-off; inactive = mostly below about 14%; also: read at 38.3 µM for the half of the compounds with a filed dose; 0% is about no effect
# Tb PYK inh: qHTS of Trypanosoma Brucei Inhibitors; pyruvate kinase (Trypanosoma brucei), Q57TT1; TbPYK enzyme, Kinase-Glo Plus ATP luminescence, 45 min; Potency, µM (series often up to 76.8 µM), for inactives: at the top dose activity, negative = inhibition, usual class: inhibitors; 0.12% of 410,000 active; AID 624173, 2012; also: potency is read from the fitted curve at half-maximal effect; % is scaled to controls: 0 for no effect and ±100 for the full control effect; nearly all actives have a fitted effect of over 50% in size
#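 Screened from lowest to highest concentration, compounds were pinned into TbPYK/substrate mixtures, and ADP (130 uM final) was added. Plates sat at room temperature for 45 min prior to Kinase-Glo Plus detection by luminescence.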
# An asterisk follows results filed as active; ? = inconclusive; . = no result given; + = active, no number; [ ] = dose if it differs, or a comment. Unless noted, calls follow the shape of the dose curve; as a rule, active = well fitted curve in the direction sought with a large enough effect; inconclusive = small, poorly fitted or top-dose-only effect, or another doubt; inactive = no such curve, though single readings can be large; an effect the other way counts as inactive or inconclusive.
SMILES,LmPK inh,Shiga toxin inh,FBPA Giardia inh,Sm TGR inh,Cycloheximide cs,Tb PYK inh
CC(C)N1C(=O)C(O)(c2c[nH]c3ccccc23)c2ccccc21 (centres undefined),.,.,.,-8%,.,0%
O=C(/C=C/c1ccc2c(c1)OCO2)c1ccc[nH]1,?,+,0%,-12%,79*,7%
COc1ccc(Cc2nc3ccc(C(=O)N(C)CCO)cc3o2)cc1,2%,-4,3%,-74%,2,3%
CCc1sc(C(=O)Nc2ncccc2O)cc1C,-12%,46*,.,?,36*,-5%
CC(C)c1ccc(S(=O)(=O)/N=C2/C=CC(=O)c3ccccc32)cc1,-15%,6,14µM*,8.9µM*,15,.
COc1ccc(N2CCN(C(=O)CCS(=O)(=O)c3cc4c(cc3Cl)NC(=O)CO4)CC2)cc1,.,.,.,-6%,.,0%
COc1ccc2cc1Oc1cc3c(cc1OC)CC[N+](C)(C)C3Cc1ccc(cc1)Oc1c(OC)c(OC)cc3c1C(C2)[N+](C)(C)CC3 (centres undefined),.,.,.,.,.,-17%
O=C(NCC1CCCCC1)c1ccccc1[N+](=O)[O-],0%,-4,14%,8%,10,6%
Cc1ccc(N2C(=O)NC(=O)/C(=C\C=C\c3ccco3)C2=O)cc1C,4%,12,-8%,25µM*,18*,-22%
Cc1csc(SCC(=O)Nc2cccc3nsnc23)n1,-2%,24,1%,?,20*,-1%
CCn1c(SCC(=O)Nc2sc3c(c2C#N)CCCC3)nnc1-c1ccco1,6%,8,0%,?,10,-20%
CCc1ccc(NC(=O)CC2C(=O)OCCN2CC)cc1 (centres undefined),.,.,.,14µM*,.,-7%
Nc1nonc1C(=O)N/N=C/c1ccc(-c2ccc(Cl)c(C(=O)O)c2)o1,0%,48*,?,-22%,14*,5%
CCOc1ccc(NC(=O)C2CCN(c3nnc(C)c4c(C)n(-c5ccccc5)nc34)CC2)cc1,.,.,.,0%,.,-9%
O=C(CSc1nnc(COc2ccc(Cl)cc2)o1)NC1CC2CCC1C2 (centres undefined),-1%,21,13%,8%,8,-2%
CCOC(=O)Cn1c(=O)n(CC2CCCO2)c2nc(-c3ccc(OCC)cc3)nc(C(N)=O)c21 (centres undefined),.,.,.,-2%,.,3%
O=C(NCCc1cccc(Cl)c1)c1cccs1,-1%,101*,-11%,3%,67*,-1%
COc1ccc2nc(NC(=O)CCn3cccc3)sc2c1,7%,13,6%,-2%,16*,4%
CCOc1ccc(/C=N/NC(=S)NC2CC3CCC2C3)cc1 (centres undefined),4%,11,0%,8%,3,-2%
CN(C(=O)c1ccc(OC2CCN(Cc3ccccn3)CC2)cc1)C1CCCCC1,-10%,22,.,-17%,21*,6%
CCOC(=O)CSc1nc2cc3c(cc2c(=O)n1CCCC(=O)NCCc1ccc(OC)c(OC)c1)OCO3,.,.,.,5%,.,8%
CCOC(=O)C1=C(C)Nc2ccccc2S1,6%,31*,-18%,-10%,23*,6%
CCn1c(=O)cc(SCC(=O)Nc2ccc3c(c2)OCO3)c2ccccc21,1%,25,11%,4%,9.9*,8%
O=C(Cc1c[nH]c2ccccc12)Nc1nccs1,1%,21,1%,0%,13,1%
COCC1CCN(C(=O)c2cc(COc3ccccc3SC)on2)C1 (centres undefined),3%,-9,5%,-33%,-4,-11%
SMILES,LmPK inh,Shiga toxin inh,FBPA Giardia inh,Sm TGR inh,Cycloheximide cs,Tb PYK inh
Cc1c(O)ccc(C(=O)COc2ccccc2F)c1O,1%,86*,5%,5%,30*,.
CCC1CSC(Nc2ccc(C(=O)/C=C/c3ccc(Oc4ccccc4)cc3)cc2)=N1 (centres undefined),1%,30*,-10%,4%,47*,8%
CC(=O)N1CCc2c(sc3c2c(=O)n(CCc2ccccc2)c(=O)n3Cc2ccc(F)cc2)C1,.,.,.,5%,.,0%
O=C(Cn1cnc2ccccc2c1=O)Nc1ccc2c(c1)OCCO2,2%,90*,1%,6%,46*,6%
CC(C)CSc1nnc2c3ccccc3n(C)c2n1,-1%,.,6%,-1%,34*,0%
CCCCN1C(=O)C(=O)NC[C@@H]1Cc1ccc(O)cc1,.,.,.,.,.,-10%
Nc1ccc(S(=O)(=O)NC2(C(F)(F)F)NC(=O)N(c3cccc(Cl)c3)C2=O)cc1 (centres undefined),.,.,.,6%,.,2%
O=C(Nc1cccc(N2CCCC2)c1)c1cccs1,3%,72*,-25%,-31%,27*,1%
Cc1ccc(/C=C2/SC(=S)N(CCCC(=O)Nc3ccc(O)cc3)C2=O)cc1,2%,25*,-4%,9%,31*,5%
CC(=C/c1ccco1)/C=N/NC(=O)CSc1nnc(SCc2ccc(C)cc2)s1,1%,33*,-26%,-25%,45*,-6%
O=C1C2CC=CCC2C(=O)N1Cc1nnc(-c2ccc(Cl)cc2)o1 (centres undefined),3%,70*,1%,0%,26*,3%
CCn1cc(C(=O)OCc2ccccc2)c(=O)c2ccc(C)nc21,-8%,-2,3%,-3%,1,7%
COc1ccccc1NC(=O)c1cnc(SCC(=O)NCC2CCCO2)n(C)c1=O (centres undefined),.,.,.,3%,.,6%
CCSc1nnc(SCC(=O)NC2CCCCC2)s1,.,.,.,-16%,.,-5%
Cc1cccc(CSc2nnc(-c3cnccn3)n2C)c1,1%,45*,4%,7%,17*,-1%
COc1ccccc1N1Cc2ccccc2C1,-6%,4,-27%,?,21*,4%
Cc1ccc(NC(=O)CC2SCCNC2=O)cc1Cl (centres undefined),-3%,48*,-7%,-4%,23*,5%
COc1ccccc1NS(=O)(=O)c1ccc(C(=O)OCC(=O)NCc2ccco2)cc1,2%,-13,6%,40µM*,-4,-5%
Cc1ccc(C(C)C)c(OCC(=O)Nc2cc(-c3nc4ccccc4[nH]3)ccc2C)c1,.,.,.,-10%,.,-4%
COc1ccccc1CCc1nnc(CCC(=O)NC(C)Cc2cccc(C)n2)o1 (centres undefined),2%,36,6%,0%,1,-29%
CCC(=O)/C=C1/Sc2ccc(OC)cc2N1CC,-2%,22,-8%,0%,-3,-8%
O=C(OCc1nnc(-c2ccccc2)o1)c1cc(F)c(F)cc1Cl,0%,-3,1%,2%,3,-3%
CS(=O)(=O)c1ccccc1C(=O)Nc1cccc(-c2nc3ccccc3o2)c1,13%,12,-1%,0%,23*,6%
COc1cccc(NC(=O)CN(C)C(C)C(=O)N2CCCCC2)c1 (centres undefined),.,.,.,.,.,0%
